Menin-MLL TR inh: displaces Texas Red mutant MLL peptide from human menin | 270,000 tested, 0.23% active | Menin + Texas Red MLL mutant peptide, fluorescence polarization | AID 1768 | Potency, µM (highest dose often 61.6 µM), without a hit: top-dose FP activity change, negative = inhibition, most hits filed as inhibitors; active means well fitted inhibition curve with a large enough effect in the polarisation, with a control signal flat, not every such curve was filed as active; inconclusive means small, poorly fitted or top-dose-only effect, or effect the other way, or a change in a side signal; inactive means no such curve, though single readings can be large or run the other way; the % refers to the polarisation; further: potency means the concentration at half of the fitted maximal effect; % of control where 0% means no effect
GoLoco inh red: inhibitors of human Gai1-RGS12 GoLoco interaction (red fluorophore) | Gai1:RGS12 GoLoco peptide FP, rhodamine, 10 min | Potency, µM (titrated, usually from 61.6 µM), inactives show top-dose activity, negative = inhibition, hits mostly inhibitors | 230,000 tested, 0.44% active; active means well fitted inhibition curve with a large enough effect, not every such curve was filed as active; inactive means no such curve, though single readings can be large or run the other way; further: potency means the concentration at half of the fitted maximal effect; on the % scale 0 is the no-effect control and ±100 the full control effect; nearly all actives have a fitted effect of over 30% in size
Menin MLL FP FL: inhibitors of human menin-MLL interaction, wild-type MLL peptide; Fluorescence polarization, fluorescein-MLL peptide displacement from menin; 290,000 tested, under 10 active; AID 1766; FP activity change, % at 61.4 µM; active means well fitted curve in the direction sought with a large enough effect in the polarisation, not every such curve was filed as active; inconclusive means small, poorly fitted or top-dose-only effect, or effect the other way, or a change in a side signal; inactive means no such curve, though single readings can be large or run the other way; the % refers to the polarisation; further: % of control where 0% means no effect
Tb PFK inh: inhibitors of T. brucei phosphofructokinase. 330,000 tested, 0.17% active. T. brucei PFK, ADP-Glo luminescence. Potency, µM (series often up to 57.5 µM), for the others: at the highest dose activity, negative = inhibition, actives largely listed as inhibitors. AID 485367. O15648; active means well fitted inhibition curve with a large enough effect; inconclusive means small, poorly fitted or top-dose-only effect, or effect the other way;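 further: potency means the concentration at half of the fitted maximal effect; 0% = uninhibited 1x PFK enzyme wells and -100% = no-enzyme wells; nearly all actives have a fitted effect of over 60% in size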
Target sequence (O15648 whole entry, looked up): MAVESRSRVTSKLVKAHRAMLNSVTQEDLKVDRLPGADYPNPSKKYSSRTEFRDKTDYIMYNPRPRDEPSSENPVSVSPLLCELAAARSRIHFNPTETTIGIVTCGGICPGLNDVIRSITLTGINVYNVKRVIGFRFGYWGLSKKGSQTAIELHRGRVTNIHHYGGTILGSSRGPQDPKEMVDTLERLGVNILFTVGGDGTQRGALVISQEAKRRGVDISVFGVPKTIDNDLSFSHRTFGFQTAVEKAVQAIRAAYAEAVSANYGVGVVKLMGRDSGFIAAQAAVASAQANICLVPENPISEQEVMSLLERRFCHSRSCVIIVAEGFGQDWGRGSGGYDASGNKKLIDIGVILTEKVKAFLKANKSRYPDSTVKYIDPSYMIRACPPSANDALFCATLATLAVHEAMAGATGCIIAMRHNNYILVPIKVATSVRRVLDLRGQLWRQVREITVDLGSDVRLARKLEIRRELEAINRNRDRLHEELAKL
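PFK 1.25 nM, F6P 0.5 mM, ATP 0.1 mM, 0.1 M TEA pH 8.0, 5 mM MgCl2, 0.01% Tween20, 0.1% BSA; 45 min RT. ADP-Glo readout. qHTS titration up to 57 uM; curves fitted, compounds curve-classed.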
CXXC DNA block: MLL CXXC-DNA interaction inhibition; Q03164; MLL-CXXC / FITC-HOXA9 DNA fluorescence polarization; Potency, µM (doses to about 115 µM), without a hit: top-dose activity change, negative = inhibition, most hits filed as inhibitors; 290,000 tested, 0.037% active; active means well fitted inhibition curve with a large enough effect in the polarisation, with a control signal flat, not every such curve was filed as active; inconclusive means small, poorly fitted or top-dose-only effect, or effect the other way, or a change in a side signal; inactive means no such curve, though single readings can be large or run the other way; the % refers to the polarisation; further: potency means the concentration at half of the fitted maximal effect
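Fluorescence polarization: 7 uM MLL-CXXC (stock) preincubated 5 min with compounds, then 50 nM fluorescein-HOX-A9 DNA (stock) added; 30 min ambient. Buffer 50 mM Tris-HCl pH 7.5, 50 mM NaCl, 1 mM DTT, 0.05% BSA.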
Active calls of the source: *; ? = inconclusive; · = no result given; ! = not active in a repeat; [ ] = dose if it differs, or a comment. Most compounds without a hit are left out; they make up all but 0.43% or so of the library.

SMILES	Menin-MLL TR inh	GoLoco inh red	Menin MLL FP FL	Tb PFK inh	CXXC DNA block
Nc1ccccc1Cl	·	50µM*	·	0%	·
O=C(NCCCN1CCCCCC1)C(c1ccccc1)C1CCCCC1 (configuration not stated)	·	2%	·	·	·
c1ccc(-c2nn[nH]n2)c(Nc2cccc3c2CCCC3)c1	?	·	6	·	·
CCN(CC)c1ccc(C=Nc2ccc(N(C)C)cc2)c(O)c1	20µM*	122%	?	-10%	?
COc1ccc(N=Nc2[nH]c3ccc(C)cc3c2O)cc1	?	3.2µM*	7	6%	5%
Cc1nc(NC2CCCCC2)c2nc(-c3ccccc3)n(CCN3CCCC3)c2n1	-12%	10%	-7	·	·
CCN(CC)c1ccc(NC(=O)COC(=O)c2cccs2)cc1	-2%	2µM*	2	-5%	11%
O=CN/C=C/c1cc(O)ccc1O	·	-21%	-1	30µM*	4%
COc1ccc(OC)c(-c2nnc3n2N=C(c2ccccc2OC)CS3)c1	?	·	0	·	·
O=C1c2ccccc2CCC1CNCCc1ccc(O)cc1 (configuration not stated)	·	-10%	·	·	·
Cc1cc(C)cc(-n2nnnc2SCC(=O)Nc2nc(-c3ccc(F)cc3)cs2)c1	35µM*	2%	-1	2%	23%
O=C(CSc1nnnn1-c1ccccc1)Nc1ccc(N2CCOCC2)c(Cl)c1	?	7.1µM*	1	·	-5%
COc1cc(SC)ccc1C(=O)N1CCC(Cc2ccccc2)CC1	-15%	·	3	·	·
O=C(CCS(=O)(=O)c1ccc(Br)cc1)NCc1ccc(F)cc1	-1%	·	1	24µM*	-4%
CSC(=[SH+])N=N/C(=C1/C=CC=CN1)c1ccccn1.[Cu][Br]	·	-13%[14.2 µM]	·	·	·
CC(C)(C)OC(=O)N[C@@H](Cc1ccccc1)c1nnc(S(=O)(=O)Cc2ccccc2)o1	?	18µM*	1	0%	1%
O=c1cc(C(F)(F)F)c2cc3c4c(c2o1)CCCN4CCC3	-10%	13µM*	?	0%	?
Cc1cccc2c1NC(C)CC2C (configuration not stated)	25µM*	-1%	-3	2%	-1%
COc1cc(NS(=O)(=O)c2ccc(C)cc2)c2ncccc2c1	41%	9%	4	4%	-3%
O=C1C2C3C=CC(C3=C(c3ccccc3)c3ccccc3)C2C(=O)N1CCO (configuration not stated)	1%	3%	2	0%	-2%
CCC(CNc1cc(OC)cc2cccnc12)NC1CCCCC1 (configuration not stated)	35µM*	28µM*	?	0%	?
CCCCCCNC(=O)N[C@@H](C(=O)NCCC[C@H]1CN2C(=NC[C@@H]2Cc2ccccc2)N1CCc1cccc(OC)c1)C(C)C	·	14µM*	3	-17%	5%
COc1cccc(CC(=O)N2CCc3nc(-c4ccc(OC)cc4C)c4c(c3C2)CO[C@@H](c2ccccc2)C4)c1	-17%[11.7 µM]	3%[14.2 µM]	0[11.7 µM]	·	·
C=C1N[C@]2(C(=O)COC(C)=O)[C@@H](C[C@H]3[C@@H]4CCC5=CC(=O)C=C[C@]5(C)[C@H]4[C@@H](O)C[C@@]32C)O1	2%	·	-2	·	-4%
CN1CCc2c(sc3c2C(=O)NC(c2ccccn2)N3)C1 (configuration not stated)	?	28µM*	?	-1%	?
SMILES	Menin-MLL TR inh	GoLoco inh red	Menin MLL FP FL	Tb PFK inh	CXXC DNA block
CCCCCCNC(=O)N[C@@H](Cc1ccc(O)cc1)C(=O)NCCC[C@H]1CN2C(=NC[C@H]2C)N1CC1CCC1	·	-34%	1	-2%	7%
CCN(CC)c1ccc(N=Cc2ccc(N(CC)CC)cc2O)cc1	?	112%	?	2%	?
C[N+]12CCC(CC1)C(OC(=O)C(O)(c1ccccc1)c1ccccc1)C2 (configuration not stated)	-9%	12%	5	2%	-3%
O=C1CCNc2c(Cl)cccc21	·	4.5µM*	-16	-1%	-6%
COc1ccc(C(=O)OCCN2CCCCC2)cc1	-7%	3%	5	-6%	-1%
Nc1nc(-c2nn(Cc3ccccc3F)c3ncccc23)ncc1C1CC1	-17%	·	-5	·	·
CCCCCCNC(=O)N[C@H](Cc1ccc(O)cc1)C(=O)NCCC[C@H]1CN2C(=NC[C@H]2CCC)N1CC1CCC1	·	14µM*	4	-18%	-2%
COC(=O)C(C(=O)OC)[C@@H]1c2ccccc2[C@H]2C(=C[C@@H](C)[C@H]3C(=O)N(c4ccccc4)C(=O)[C@H]32)N1C(=O)OC	-2%[11.7 µM]	7%[14.2 µM]	0[11.7 µM]	·	·
Cc1cc(C)cc(Nc2cc(=O)n(C3CCCCC3)c(=O)[nH]2)c1	-30%	-11%	7	1%	-13%
Cc1cc(F)ccc1S(=O)(=O)Nc1ccccc1C(=O)Nc1ccccc1-c1nc2ccccc2[nH]1	14µM*	-2%	14	8%	6%
O=C1C2C3C=CC(C3=C(c3ccccc3)c3ccccc3)C2C(=O)N1Cc1ccccc1 (configuration not stated)	-2%	14µM*	-1	1%	5%
COCCNC(=O)COc1ccc(OCCNC[C@H](O)COc2ccccc2)cc1	·	-3%	·	·	·
CCCN1C=CC(=C/C=C(\C#N)C(=O)OCC)C=C1	17%	10%	?	0%	?
O=C(O)c1cc(=O)c2c3nc4ccccc4oc-3cc(=O)c2[nH]1	40µM*	·	9	·	-12%
N#Cc1ccc2c(c1)C[C@]1(c3ccsc3)OC3=C(C(=O)OC4(CCCCC4)C3)C2O1	5%[11.7 µM]	·	7[11.7 µM]	-6%[11.5 µM]	-4%[23 µM]
CCOc1ccccc1N=C1SCCCN1C	3%	3.5µM*	5	-2%	-10%
CCOC(=O)CCCNC(=O)N1CCc2nc(COc3ccccc3)c3c(c2C1)CO[C@@H](C)C3	-9%[11.7 µM]	4%[14.2 µM]	-4[11.7 µM]	·	·
O=C1c2ccccc2C(=O)N1CC(O)COCc1ccccc1 (configuration not stated)	2%	6%	2	-3%	5%
COc1ccc(C(=O)C[N+]2(C)CCOCC2)cc1	6%	7.1µM*	1	0%	9%
Cc1ccc(/C=C2/SC(=O)NC2=S)o1	?	5µM*	?	-15%	?
CCn1c(/C=C/N(C)c2ccccc2)[n+](CC)c2ccc(Cl)cc21	?	1µM*	5	0%	9%
CCOC(=O)N1CCC(N(CCOC)C(=O)Nc2ccc(CC)cc2)CC1	-25%	9%	0	0%	-1%
COc1cc(NCCCC(C)N)c2ncccc2c1 (configuration not stated)	?	28µM*	?	-5%	3%
O=C(Nc1ccc(Cl)cc1)Nc1nnc(CSCc2ccc(Cl)cc2)s1	7.9µM*	-15%	0	0%	-19%
Clc1ccccc1Cl	0%	0%	-3	·	-3%
CN1CCc2c(cc(O)c(O)c2Cl)C(c2cccc(Cl)c2)C1 (configuration not stated)	-15%	1%	1	·	-11%

Bioassay records: PubChem BioAssay, National Center for Advancing Translational Sciences (NCATS)
